This is an account of results in PubChem BioAssay (Tox21).

“And” between values parts separate entries of the source, which are not always exact repeats. Equal entries are not always repeated. Records with an inconclusive call do not appear. Some structures have more than one record in an assay (separate samples or runs), and their calls can disagree. The source made the active and inactive calls. Unless noted, calls come from the whole dose curve; as a rule, active = well fitted curve in the direction sought with a large enough effect in the repeat runs; inconclusive = weak or mixed curves; inactive = no such curve, though single readings can be large; an effect the other way counts as inactive or inconclusive.

Experiment [1] in a line: qHTS assay to identify small molecule antagonists of the glucocorticoid receptor (GR) signaling pathway - cell viability counter screen (AID 720693). Note: nearly all actives have a fitted effect of over 55% in size.
Experiment [2] in a line: qHTS assay for identifying genotoxic compounds that show differential cytotoxicity against isogenic chicken DT40 cell lines with known DNA damage response pathways - wild type cell line (AID 743012). Note: nearly all actives have a fitted effect of over 60% in size. Note: potency is the fitted concentration of half-maximal effect. The procedure, abridged: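 Quantitative HTS on parental DT40 cells: 40 h compound treatment at 37 C/5% CO2, with viability then determined by CellTiter-Glo luminescence. Values serve as the DNA repair-proficient reference for differential cytotoxicity.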

Experiment [3] in a line: qHTS assay for identifying genotoxic compounds that show differential cytotoxicity against isogenic chicken DT40 cell lines with known DNA damage response pathways - Rev3 mutant cell line (AID 743014). Note: nearly all actives have a fitted effect of over 55% in size. Note: potency is the fitted concentration of half-maximal effect. For orientation: In qHTS, concentration-response curves come from the screen itself.
A short description of experiment [4]: qHTS assay for identifying genotoxic compounds that show differential cytotoxicity against isogenic chicken DT40 cell lines with known DNA damage response pathways - Rad54/Ku70 mutant cell line (AID 743015). Note: nearly all actives have a fitted effect of over 60% in size. Note: potency is the fitted concentration of half-maximal effect.
Experiment [5] is described as follows: qHTS assay to identify small molecule antagonists of the androgen receptor (AR) signaling pathway using the MDA cell line - cell viability counter screen (AID 743041; note: nearly all actives have a fitted effect of over 45% in size). The procedure, abridged: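 Same-well cytotoxicity was assessed by CellTiter-Fluor in MDA-kb2 AR-luc cells after 16 h of compound treatment under R1881 agonism.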
Experiment [6] in a line: qHTS assay to identify small molecule antagonists of the thyroid receptor (TR) signaling pathway - cell viability counter screen (AID 743064). Note: nearly all actives have a fitted effect of over 50% in size. Note: potency is the fitted concentration of half-maximal effect. A digest of the protocol: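 GH3.TRE-Luc rat pituitary cells dosed after 4 hr plating, co-stimulated with T3 at 1 nM final, incubated 23.5 h at 37 C. Viability measured in the same wells by CellTiter-Fluor fluorescence after 30 min further at 37 C.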

Experiment [7] in a line: qHTS assay to identify small molecule antagonists of the thyroid receptor (TR) signaling pathway (AID 743065). Note: nearly all actives have a fitted effect of over 55% in size. Note: potency is the fitted concentration of half-maximal effect. A digest of the protocol:
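GH3.TRE-Luc rat pituitary cells (two TREs driving luciferase) were dosed with compound, then stimulated with 1 nM T3 (final) for 23.5 h at 37 C. ONE-Glo luminescence was the read-out, with CellTiter-Fluor fluorescence as the cytotoxicity counter-screen.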

Experiment [8] deals with thyroid hormone receptor (rat, GH3 cells). Put plainly: qHTS assay to identify small molecule agonists of the thyroid receptor (TR) signaling pathway (AID 743066; calls by dose curve).
For experiment [9], the target named is Estrogen receptor (Homo sapiens) (UniProt P03372). Put plainly: qHTS assay to identify small molecule antagonists of the estrogen receptor alpha (ER-alpha) signaling pathway (AID 743069; active = well fitted curve in the direction sought with a large enough effect in the signal ratio in the repeat runs, not every such curve was filed as active; the % refers to the signal ratio). The procedure, abridged:
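Reporter cells (ER-alpha-bla, HEK293 background) are conditioned overnight in stripped-serum medium (2% charcoal-stripped FBS). Compound and 17beta-estradiol exposure runs 18 hr at 37C, 5% CO2.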

A short description of experiment [10]: qHTS assay to identify small molecule antagonists of the estrogen receptor alpha (ER-alpha) signaling pathway - cell viability counter screen (AID 743074; calls by dose curve;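 note: HEK293 cells carrying ER-alpha-UAS-bla reporter stimulated with 17beta-estradiol; nearly all actives have a fitted effect of over 45% in size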).
The target in experiment [11] is Estrogen receptor (Homo sapiens) (UniProt P03372). Put plainly: qHTS assay to identify small molecule agonists of the estrogen receptor alpha (ER-alpha) signaling pathway (AID 743075; calls by dose curve;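 note: HEK293 GripTite cells with ER-alpha and UAS-driven beta-lactamase reporter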).
Sequence of Estrogen receptor (Homo sapiens) (P03372 whole entry, looked up): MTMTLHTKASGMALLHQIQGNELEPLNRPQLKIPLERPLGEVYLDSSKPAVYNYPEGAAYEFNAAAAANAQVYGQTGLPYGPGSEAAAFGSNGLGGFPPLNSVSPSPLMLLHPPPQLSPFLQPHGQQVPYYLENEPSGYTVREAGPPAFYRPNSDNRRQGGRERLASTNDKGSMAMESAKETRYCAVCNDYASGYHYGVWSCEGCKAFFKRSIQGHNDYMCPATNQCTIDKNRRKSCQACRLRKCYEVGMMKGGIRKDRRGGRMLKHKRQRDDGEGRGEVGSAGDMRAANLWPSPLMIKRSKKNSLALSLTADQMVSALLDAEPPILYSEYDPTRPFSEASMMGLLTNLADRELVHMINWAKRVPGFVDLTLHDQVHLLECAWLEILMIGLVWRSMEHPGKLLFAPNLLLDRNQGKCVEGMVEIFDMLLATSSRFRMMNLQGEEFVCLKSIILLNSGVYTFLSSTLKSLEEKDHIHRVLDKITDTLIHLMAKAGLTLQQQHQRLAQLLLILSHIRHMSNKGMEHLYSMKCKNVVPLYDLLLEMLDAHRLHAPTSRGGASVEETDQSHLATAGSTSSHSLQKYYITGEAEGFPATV
Experiment [12] shares this target. Put plainly: qHTS assay to identify small molecule agonists of the estrogen receptor alpha (ER-alpha) signaling pathway using the BG1 cell line (AID 743079). Note: nearly all actives have a fitted effect of over 20% in size. Note: potency is the fitted concentration of half-maximal effect.
Experiment [13] can be described thus: qHTS assay to identify small molecule antagonists of the estrogen receptor alpha (ER-alpha) signaling pathway using the BG1 cell line (AID 743080; calls by dose curve;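 note: BG1 cells stimulated with 17beta-estradiol alongside compound; series mostly up to about 70 µM; nearly all actives have a fitted effect of over 25% in size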). A digest of the protocol: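 Luminescence from a 4×ERE-luciferase reporter in BG1-Luc-4E2 cells served as read-out. Cells, pre-cultured 5 days in stripped-serum phenol-red-free medium, were exposed to compound with 17beta-estradiol co-stimulation for 21.5 h at 37 C.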

The nature of experiment [14]: qHTS assay to identify small molecule antagonists of the estrogen receptor alpha (ER-alpha) signaling pathway using the BG1 cell line - cell viability counter screen (AID 743081).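 Note: compound given together with 17beta-estradiol as the ER stimulus; series mostly up to about 70 µM; nearly all actives have a fitted effect of over 45% in size.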
The next experiment addresses Aromatase (Homo sapiens) (UniProt P11511). Put plainly: qHTS assay to identify aromatase inhibitors (AID 743083). Note: series mostly up to about 70 µM; nearly all actives have a fitted effect of over 55% in size.
The nature of experiment [15]: qHTS assay to identify small molecule antagonists of the androgen receptor (AR) signaling pathway - cell viability counter screen (AID 743033; note: nearly all actives have a fitted effect of over 45% in size).

Sequence of Aromatase (Homo sapiens) (P11511 whole entry, looked up): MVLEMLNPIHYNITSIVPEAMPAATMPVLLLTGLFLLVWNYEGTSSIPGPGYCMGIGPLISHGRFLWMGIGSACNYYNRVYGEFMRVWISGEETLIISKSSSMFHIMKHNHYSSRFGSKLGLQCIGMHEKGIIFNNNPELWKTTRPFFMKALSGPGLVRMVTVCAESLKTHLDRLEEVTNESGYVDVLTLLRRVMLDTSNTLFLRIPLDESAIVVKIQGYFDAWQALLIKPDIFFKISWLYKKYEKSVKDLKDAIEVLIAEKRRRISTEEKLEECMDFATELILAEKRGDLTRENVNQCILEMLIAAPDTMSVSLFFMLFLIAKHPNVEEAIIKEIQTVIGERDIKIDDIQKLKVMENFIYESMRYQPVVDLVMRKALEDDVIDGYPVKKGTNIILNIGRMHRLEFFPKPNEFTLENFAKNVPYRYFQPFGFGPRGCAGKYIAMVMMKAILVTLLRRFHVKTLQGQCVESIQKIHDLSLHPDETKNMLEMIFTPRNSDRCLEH

Turning to `O=C(O)COc1ccccc1`, the Potency entry in [1], in experiment [2], in experiment [3], in experiment [4], in experiment [6] and in experiment [7] was “inactive” in each case. For the same compound, the Potency result (in experiment [8]; in [9]; in experiment [12]; with Aromatase (Homo sapiens)) was “inactive” in each case. Further, the outcome in [5], in experiment [10], in [11], in [13] and in experiment [14] was inactive.
As for `CNc1cnn(-c2cccc(C(F)(F)F)c2)c(=O)c1Cl`, the Potency result in experiment [1], in experiment [2], in [4], in experiment [6], in experiment [7] and in experiment [8] was “inactive” in each case. The Potency result with Aromatase (Homo sapiens) was “inactive”. Also, the Potency entry in [3] is “inactive and 61.1 µM (active)”. Besides, the outcome in experiment [5], in experiment [10] and in [14] was inactive.
With `O=C(O)CCCc1ccc(N(CCCl)CCCl)cc1`, the Potency entry (in [1]; in [8]; in [9]; in experiment [12]; with Aromatase (Homo sapiens)) was “inactive” in each case. For the same compound, the Potency is 21.1 µM (active) and 770 nM (active) in experiment [2]; 3.86 µM (active) in [4]; 61.1 µM (active) in experiment [6]; 30.8 µM (active) and 27.3 µM (active) in experiment [7]. Also, the compound was called inactive in [15], in experiment [5], in [10], in experiment [11], in experiment [13] and in experiment [14].
Regarding `O=C(O)C1C(C(=O)O)C2(Cl)C(Cl)=C(Cl)C1(Cl)C2(Cl)Cl` (configuration not stated), the Potency result in experiment [1], in experiment [2], in experiment [4], in experiment [6], in [7] and in experiment [8] was “inactive” each time. Also, the Potency result (in experiment [9]; in experiment [12]; with Aromatase (Homo sapiens)) was “inactive” throughout. Besides, the compound was classed as inactive in experiment [15], in experiment [5], in experiment [10], in [11], in experiment [13] and in [14].
Take `OCc1ccco1`: the Potency result in experiment [1], in experiment [2], in [4], in [6], in experiment [7] and in experiment [8] was “inactive” throughout. The Potency entry (in experiment [9]; in [12]; in the experiment with Aromatase (Homo sapiens)) was “inactive” throughout. The call in [15], in experiment [5], in experiment [10], in [11], in experiment [13] and in experiment [14] was inactive.
For the compound `Nc1ncc([N+](=O)[O-])s1`, the Potency entry in experiment [1], in [2], in experiment [4], in experiment [6], in experiment [7] and in experiment [8] was “inactive” each time. In addition, the Potency result (in experiment [9]; in the experiment with Aromatase (Homo sapiens)) was “inactive” each time. Besides, the result in experiment [15], in experiment [5], in [10], in experiment [11], in experiment [13] and in [14] was inactive. For the same compound, the Potency entry in experiment [12] was “inactive and 61.1 µM (active)”.
Regarding `O=C(O)c1cc(Oc2ccc(C(F)(F)F)cc2Cl)ccc1[N+](=O)[O-]`, the Potency entry in experiment [1], in experiment [2], in experiment [3], in experiment [4], in experiment [6] and in experiment [7] was “inactive” throughout. The Potency result (in experiment [8]; with Aromatase (Homo sapiens)) was “inactive” throughout. In addition, the result in [5], in experiment [10] and in [14] was inactive.
As to `CSc1nnc(C(C)(C)C)c(=O)n1N`, the Potency result in [1], in [2], in experiment [3], in [4], in experiment [6] and in experiment [7] was “inactive” each time. Moreover, in [8], the Potency result is “inactive”. In addition, the call in experiment [5], in experiment [10] and in experiment [14] was inactive.
In the case of `Nc1cccc(Cl)c1`, the Potency entry in experiment [1], in [2], in [3], in experiment [4], in experiment [6] and in [7] was “inactive” throughout. In addition, the Potency result (in experiment [8]; in experiment [9]; in experiment [12]; in the experiment with Aromatase (Homo sapiens)) was “inactive” throughout. Besides, the compound was classed as inactive in experiment [5], in [10], in [11], in experiment [13] and in experiment [14].
For the compound `O=C(O)Cc1ccccc1`, the Potency entry in experiment [1], in [2], in [3], in experiment [4], in experiment [6] and in [7] was “inactive” throughout. The Potency result (in [8]; in experiment [9]; in experiment [12]; in the experiment with Aromatase (Homo sapiens)) was “inactive” in each case. The call in experiment [5], in [10], in experiment [11], in experiment [13] and in [14] was inactive.
